GLP1R cytotox = cytotoxic in the GLP-1 receptor inverse agonist counter-screen; HEK293 cAMP-luciferase reporter cells, luminescence, 24 h; Potency, µM (highest dose often 38.3 µM), inactives show top-dose activity change, negative = inhibition, most hits filed as inhibitors; 410,000 tested, 0.13% active; AID 624418;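 further: loss of luciferase light is scored as toxicity; on the % scale 0 is the no-effect control and ±100 the full control effect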
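Quantitative HTS format, 1536 wells, 200 cells/uL seeded. Compounds: 23 nL, 24 h, 37 °C. Detection: luciferase reagent, luminescence at 12 min RT; decreased signal taken as cytotoxic.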
PTHR1 agonist = PTHR1 (human) receptor agonism; Q03431; HEK293 GP2 PTHR1 cells, GloSensor cAMP luminescence, 1 h; Potency, µM (highest dose often 115 µM), for inactives: top-dose activation, most hits filed as activators; 410,000 tested, 0.075% active; AID 743266; further: nearly all actives have a fitted effect of over 55% in size
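HEK-293-derived GP2 cells expressing PTHR1 and a GloSensor cAMP reporter, 3,000/well, plated overnight, given luciferin plus IBMX (each 0.5 mM as added) for 1 h at 37 °C, then compound for 1 h at 37 °C. Luminescence was read after 15 min at room temperature.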
GLP-1R inv ag = inverse agonists of human GLP-1 receptor; HEK293 GLP-1R CRE-luciferase, luminescence, 24 h; GLP-1R form is constitutively active; Potency, µM (top dose mostly 38.3 µM), without a hit: at the highest dose activity change, negative = inhibition, usual class: inhibitors; 410,000 tested, 1.6% active; further: on the % scale 0 is the no-effect control and ±100 the full control effect; nearly all actives have a fitted effect of over 55% in size
Target sequence (P43220 whole entry, looked up): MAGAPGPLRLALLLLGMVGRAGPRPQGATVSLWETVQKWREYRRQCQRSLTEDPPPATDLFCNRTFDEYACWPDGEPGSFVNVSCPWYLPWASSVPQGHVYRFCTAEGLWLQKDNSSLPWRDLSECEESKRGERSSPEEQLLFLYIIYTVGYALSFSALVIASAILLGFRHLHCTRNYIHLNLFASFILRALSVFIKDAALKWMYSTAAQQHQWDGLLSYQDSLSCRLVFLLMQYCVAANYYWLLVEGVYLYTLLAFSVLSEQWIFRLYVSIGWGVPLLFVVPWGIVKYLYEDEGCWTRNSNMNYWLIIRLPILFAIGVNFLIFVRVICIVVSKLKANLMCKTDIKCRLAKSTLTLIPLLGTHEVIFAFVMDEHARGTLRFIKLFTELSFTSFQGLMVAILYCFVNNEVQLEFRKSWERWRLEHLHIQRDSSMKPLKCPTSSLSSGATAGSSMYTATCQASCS
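Readout was luciferase luminescence, measured 12 min after detection reagent at room temperature. Beforehand, GLP-1R reporter HEK293 cells had sat 12 h, then received compounds for 24 hr at 37 deg C.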
GLP-1R agonist = GLP-1 receptor (human) agonism; HEK293 GLP-1R CRE-luciferase, luminescence, 4-6 h; cells express a hypersensitive GLP-1R form; Potency, µM (series often up to 45.6 µM), for inactives: at the highest dose activation, usual class: activators; 380,000 tested, 0.007% active; AID 624172; further: % of control where 0% means no effect
* = called active by the depositor; i = inactive; ? = inconclusive; / = no result given; ! = a repeat was not active; [ ] = another dose, or the depositor's remark. Hits are enriched below; roughly 1.7% of the tested compounds scored in any of these assays. The call rests on the fitted dose curve; in most records, active means well fitted curve in the direction sought with a large enough effect; inconclusive means small, poorly fitted or top-dose-only effect, or another doubt; inactive means no such curve, though single readings can be large; an effect the other way counts as inactive or inconclusive. Potency means the concentration at half of the fitted maximal effect.

SMILES	GLP1R cytotox	PTHR1 agonist	GLP-1R inv ag	GLP-1R agonist
CC(C)CC(NS(=O)(=O)c1ccccc1)C(=O)O (stereo not given)	1%	i	4%	-9%
COc1cccc(C(=O)NCCc2csc(-c3ccc(Cl)cc3)n2)c1	-6%	i	?	/
CC(NC(=S)Nc1ccccc1Cl)C(c1ccccc1)N1CCOCC1 (stereo not given)	10µM*	-13%	?	2%
CN(C)c1ccc(NC(=O)CSC2=Nc3ccccc3C3=NC(CCC(=O)NCc4cccs4)C(=O)N23)cc1 (stereo not given)	0%	i	5.6µM*	/
Cc1ncsc1C(=O)N1N=C2/C(=C/c3ccc(N4CCOCC4)cc3)CCCC2C1c1ccc(N2CCOCC2)cc1 (stereo not given)	-23%	-6%	-5%	21%
CCN(CC)CC(=O)Nc1ccc2c(c1)N(C(=O)CN(CC)CC)c1ccccc1CC2	4µM*	i	39%	21%
O=C(NCCOc1ccc(F)cc1)c1ccccc1SCc1ccccc1	18%	-24%	?	7%
COc1ccc(C(=O)NN/C(C)=C/C(=O)C(F)(F)C(F)(F)C(F)(F)F)cc1	-28%	i	5µM*	-3%
CCOC(=O)c1c(NC(=O)CSc2nnnn2-c2ccccc2OCC)sc2c1CC(C)(C)NC2(C)C	?	-34%	10µM*	10%
COc1ccc(S(=O)(=O)N(C)C)cc1NCC(=O)Nc1ccc(Br)c(C)c1	-7%	-92%	11µM*	9%
Cc1ncsc1C(=O)N1N=C2/C(=C/c3ccccc3)CCCC2C1c1ccccc1 (stereo not given)	-13%	-28%	4µM*	-2%
Cc1ccc(OCCCCCN2CCOCC2)cc1	7%	i	6%	1%
CCOc1ccc(N(Cc2cc3cc(C)ccc3[nH]c2=O)C(=O)c2cccc(Cl)c2)cc1	0%	-1%	3%	/
O=C(CC(c1ccccc1)(c1ccccc1)c1ccccc1)N[C@@H](Cc1ccccc1)C(=O)O	2%	i	?	-2%
CCCCOc1cccc(C2c3c(-c4cc(C)ccc4O)n[nH]c3C(=O)N2CCOC)c1 (stereo not given)	-11%	-76%	?	/
O=C(c1ccc(OC2CCN(Cc3ccccc3OC(F)F)CC2)cc1)N1CCCC1	-17%	i	3.2µM*	-1%
Cc1ccccc1NC(=O)c1c(Cl)nc(C)c(Cl)c1C	-5%	i	-2%	2%
COC(=O)N/N=C/c1cn(Cc2ccc(F)cc2)c2ccccc12	-5%	i	7.9µM*	13%
Cc1ccc2c(c1C)-c1c(ccc(C)c1C)C(=O)C2=O	?	-35%	0.79µM*	-5%
CN(c1ccccc1)S(=O)(=O)c1ccc(NC(=O)c2ccccc2)cc1	0%	-49%	10µM*	1%
O=C(Cc1ccc(Cl)cc1)c1c[nH]c(C(=O)NCc2cccnc2)c1	?	i	2.8µM*	-7%
COc1cccc(OCC(=O)N(Cc2nc(-c3ccc(Cl)cc3)no2)C(C)C)c1	2%	-92%	?	7%
CCCC[C@@H]1CNCCN1CCc1cc(C(F)(F)F)cc(C(F)(F)F)c1	?	-3%	11µM*	-7%
O=C(N[C@H]1CCC(=O)N([C@H](CSc2ccc(Br)cc2)Cc2ccccc2)CC1)OCc1ccccc1	-27%	-22%	4µM*	10%
Cc1ccccc1NC(=O)C(=O)NCC(c1ccc2c(c1)OCO2)N1CCN(c2ccccc2)CC1 (stereo not given)	-15%	i	7%	/
SMILES	GLP1R cytotox	PTHR1 agonist	GLP-1R inv ag	GLP-1R agonist
Cc1n[nH]c(C)c1S(=O)(=O)N(CC(=O)NCc1ccccc1Cl)c1ccc(C(C)C)cc1	-15%	-58%	10µM*	-6%
CCN(CC)CCCNC(=O)CCC(=O)NNc1nc2ccccc2c2nc(C)nn12	7.9µM*!	-14%	-7%	-6%
CC(C)c1ccc(NC(=O)[C@H](Cc2c[nH]c3ccccc23)NC(=O)[C@@H]2Cc3ccccc3CN2)cc1	-16%	i	?	0%
COc1ccc2[nH]c3c(c2c1)CCN1C(=O)C(CC(=O)NCC24CC5CC(CC(C5)C2)C4)C[C@H](C(=O)N(C(C)C)C(C)C)[C@@]31C (stereo not given in full)	2%	-18%	10µM*	-3%
CCOC(=O)c1sc(NC(C)=O)cc1C	-14%	-21%	36%	2%
O=C(Nc1ccc(Cl)c(S(=O)(=O)N2CCOCC2)c1)c1ccc2c(c1)OCCO2	-20%	-32%	-28%	2%
O=C(NC1CCN(C(=O)N2c3ccccc3Sc3ccccc32)CC1)c1ccccc1Cl	-1%	-68%	10µM*	-3%
COc1cc(Cl)c(C)cc1Nc1c2c(nc3ccccc13)CCC2	?	-1%	11µM*	/
Cc1ccc2c(c1)c1c(n2CC(O)CNC2CCCC2)CCCC1 (stereo not given)	?	i	11µM*	-1%
COc1ccccc1Nc1nc(C)nc(N)c1S(=O)(=O)c1ccccc1	-11%	-6%	-3%	0%
O=S(=O)(/C(=C/c1ccc(C(F)(F)F)cc1)c1nc2ccccc2[nH]1)c1ccccc1	7.9µM*	-8%	1.8µM*	-7%
CCOc1ccc(-c2csc(-c3nc(-c4ccc(Br)s4)cs3)n2)cc1	-5%	-18%	0%	/
Cc1ccc(S(=O)(=O)N(Cc2ccccc2)Cc2ccco2)cc1	15%	i	11µM*	-8%
Cc1cccc(S(=O)(=O)Nc2cc(Cl)ccc2N2CCOCC2)c1	-2%	-14%	10µM*	7%
O=C(Nc1ccccc1C(F)(F)F)c1ccc(CN2CCC(Cc3ccccc3)CC2)cc1	?	-10%[57.5 µM]	8.9µM*	-2%
CCc1ccc(OCCNC(=O)c2ccccc2SCc2ccc(F)cc2)cc1	-4%	-39%	8.9µM*	-2%
O=C1Nc2ccccc2/C1=N\N=C\c1ccc(O)c(O)c1	11µM*	-32%	25%	15%
COc1ccc(/C=N/OCC(=O)NC(c2ccccc2)c2ccccc2)c(OC)c1	1%	-24%	8.9µM*	1%
Cc1oc2ccc(O)c(CN3CCN(Cc4ccccc4)CC3)c2c1C(=O)Nc1cccc(Cl)c1C	2%	i	5%	/
CCn1c(CSCc2ccc(F)cc2)nnc1SCC(=O)N1CCN(c2ccccc2)CC1	-23%	-49%[57.5 µM]	?	-7%
Cc1ccc(C(=O)N/C(=C\c2ccc(-c3cc(Cl)ccc3Cl)o2)C(=O)NCc2cccnc2)cc1	1%	-9%[57.5 µM]	?	1%
N#Cc1nc(Cc2cccc3ccccc23)oc1N1CCCCC1	88%	i	10µM*	13%
N#CCCN(NC(=O)OCc1ccccc1)C(=O)OCc1ccccc1	-15%	i	-6%	1%
CC1=C(c2ccc(C(C)C)cc2)S(=O)(=O)NC1=NCc1ccccc1Br	0%	-31%	?	/
COc1cccc(C2=NN(S(C)(=O)=O)C(c3cn(-c4ccccc4)nc3-c3cccs3)C2)c1 (stereo not given)	-7%	-46%	-6%	3%
Cc1onc(-c2ccccc2)c1C(=O)N[C@@H]1C(=O)N2[C@@H](C(=O)O)C(C)(C)S[C@@H]12	/	/	/	-1%
Cc1ccc(C(=O)NCC(c2ccc3c(c2)OCO3)N2CCN(c3ccc(F)cc3)CC2)cc1 (stereo not given)	1%	-82%	?	/

Screens (PubChem BioAssay)
